Some test systems named below: T-47D breast; BT-549 breast; MDA-MB-435 melanoma; SW-620 colon; MCF7 breast; HCT-116 colon; HCC-2998 colon; KM12 colon.
What all share (experiment): NCI-60 one-dose screen, 48 h (100 = growth as untreated, 0 = no growth, -100 = all killed)
Holding throughout (details): 10 µM unless noted

For 16 compounds, growth results are on record in PubChem BioAssay (NCI).

The panel holds about 83,000 compounds, 20% with a hit somewhere; the sample as a whole holds those more often.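 Assay: single dose, 48 h. Readout: percent growth (0 = no net growth; negative = cell death). Active: <10.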 Unmarked numbers belong to inactive results. The source made the active and inactive calls.

In the case of `CCOC(=O)c1c(C)nc2ccccc2c1/C=C/c1ccc(OC)cc1`, the growth in the experiment with T-47D breast is 22.2%; in the experiment on BT-549 breast, 53.3%; in the experiment with MDA-MB-435 melanoma, 61.7%; with SW-620 colon it was 85.1%; in the experiment on MCF7 breast, 63.9%; with HCT-116 colon, 55.7%. Besides, the growth with HCC-2998 colon is 77.8%; with KM12 colon it was 70.7%.

As for `O=C(Nc1nc(C(=O)N2CCN(C(c3ccccc3)c3ccccc3)CC2)cs1)c1ccc(NC2CCCCC2)c([N+](=O)[O-])c1`, the growth is 60% in the experiment on T-47D breast; 82.5% in the experiment with BT-549 breast; 91% in the experiment with MDA-MB-435 melanoma; 91.4% with SW-620 colon; 81.3% in the experiment with MCF7 breast; 82.6% in the experiment with HCT-116 colon. Further, the growth is 72.7% with HCC-2998 colon and 91.4% with KM12 colon.

On to `O=C1OCC2=C1C(c1cccc(C(F)(F)F)c1)c1cc3c(cc1N2CCO)OCO3` (stereo not drawn), for which the growth with T-47D breast was 28%; in the experiment with BT-549 breast, 55%; in the experiment on MDA-MB-435 melanoma it was -44.1% (active); with SW-620 colon it was 23.3%; in the experiment on MCF7 breast, 20.9%; in the experiment on HCT-116 colon, 21.4%. Moreover, the growth in the experiment on HCC-2998 colon is 69.9%; in the experiment on KM12 colon, 24.9%.

Take `O=c1ccc2nc(C(F)(F)F)nn(-c3ccccc3)c-2c1`: the growth is -40.8% (active) in the experiment with T-47D breast; 69.2% in the experiment on BT-549 breast; 62.3% with MDA-MB-435 melanoma; -63.3% (active) in the experiment with SW-620 colon; -49.3% (active) in the experiment on MCF7 breast; 35.2% in the experiment on HCT-116 colon. Moreover, the growth in the experiment on HCC-2998 colon is 102%; with KM12 colon, 96.8%.

As to `O=C1C(Cl)=C(NCCN2CCOCC2)C(=O)c2ncccc21`, the growth with T-47D breast was -40.8% (active); in the experiment on BT-549 breast, -91.5% (active); in the experiment on MDA-MB-435 melanoma it was 102%; with SW-620 colon, -29.5% (active); in the experiment with MCF7 breast, -50% (active); with HCT-116 colon, -51.9% (active). In addition, the values for the growth in the experiment on HCC-2998 colon and in the experiment with KM12 colon were 31.8% and 62.9%, respectively.

In the case of `Cc1ccc(-c2cc(C(=O)N3N=C(c4ccc(N)cc4)CC3c3ccc(Cl)cc3)c3ccccc3n2)cc1` (stereo not drawn), the growth in the experiment with T-47D breast is 35.9%; in the experiment on BT-549 breast it was 30.8%; in the experiment on MDA-MB-435 melanoma, -61.7% (active); in the experiment on SW-620 colon, 33.8%; with MCF7 breast, 17.8%; in the experiment with HCT-116 colon it was 11.8%. Further, the growth was 37.9% with HCC-2998 colon and 27.9% in the experiment on KM12 colon.

Regarding `COc1ccc2nc3cc(Cl)ccc3c(NCCN)c2c1`, the growth with T-47D breast is -72.3% (active); in the experiment with BT-549 breast, -45.7% (active); in the experiment with MDA-MB-435 melanoma, -90.2% (active); in the experiment with SW-620 colon, -68.9% (active); with MCF7 breast, -70.2% (active); in the experiment with HCT-116 colon it was -73.2% (active). The values for the growth in the experiment with HCC-2998 colon and in the experiment with KM12 colon were -73.2% (active) and -64% (active), respectively.

As to `CC(=O)c1cc(-c2ccccc2N)n(-c2ccc3c(c2)OCO3)c1C`, the growth is 71% in the experiment on T-47D breast; 1.13% (active) in the experiment on BT-549 breast; -43.6% (active) in the experiment with MDA-MB-435 melanoma; 29.2% in the experiment with SW-620 colon; 14.8% in the experiment with MCF7 breast; 6.22% (active) with HCT-116 colon. The growth is 15.8% with HCC-2998 colon and 5.16% (active) in the experiment with KM12 colon.

For `CC/C(Cc1ccccc1)=C(\c1ccc(OCCN2CCCCCC2)cc1)c1ccc(OC(=O)NCc2ccccc2)cc1`, the growth with T-47D breast was 40.9%; with BT-549 breast, 81.9%; with MDA-MB-435 melanoma, 79.6%; with SW-620 colon, 64.5%; in the experiment with MCF7 breast it was 13.7%; in the experiment on HCT-116 colon it was 2.8% (active). Also, the results for the growth in the experiment on HCC-2998 colon and in the experiment with KM12 colon were 65.2% and 67.9%, respectively.

`COc1cccc(/C=C/C(=O)c2cc3c(N)c(C(=O)Nc4cccc(Cl)c4C)sc3nc2C)c1`: the growth was 9.1% (active) in the experiment with T-47D breast; -22.3% (active) in the experiment with BT-549 breast; -20.4% (active) with MDA-MB-435 melanoma; -28.7% (active) in the experiment on SW-620 colon; 3.5% (active) in the experiment on MCF7 breast; -34.2% (active) in the experiment with HCT-116 colon. Besides, the growth was -79.8% (active) in the experiment on HCC-2998 colon and -19.6% (active) with KM12 colon.

As to `CC1(C)C2CC=C(/C=N/NC(=O)C3CCC(=O)N3)C1C2` (stereo not drawn), the growth was 107% in the experiment on T-47D breast; 105% in the experiment with BT-549 breast; 106% in the experiment on MDA-MB-435 melanoma; 104% in the experiment with SW-620 colon; 99.1% in the experiment on MCF7 breast; 108% with HCT-116 colon. The growth is 119% in the experiment on HCC-2998 colon and 106% in the experiment on KM12 colon.

`Cc1ccc(Nc2nc(-c3ccc(F)cc3)c(C#N)c(=O)n2C)cc1`: the growth in the experiment with T-47D breast is 35.5%; with BT-549 breast it was 52.8%; in the experiment with MDA-MB-435 melanoma, 74.7%; in the experiment on SW-620 colon, 68.9%; in the experiment on MCF7 breast, 56.1%; with HCT-116 colon, 53.4%. Also, the growth with HCC-2998 colon is 86.2%; in the experiment with KM12 colon, 87.7%.

As to `CC1(C)CCC(S(=O)(=O)c2ccc3c(c2)/C(=N\O)c2cc(S(=O)(=O)N4CCN(c5ccc(F)cc5O)CC4)ccc2-3)CC1`, the growth in the experiment on T-47D breast is -90.6% (active); in the experiment with BT-549 breast, -86.7% (active); in the experiment on MDA-MB-435 melanoma it was -92.3% (active); in the experiment with SW-620 colon, -81.5% (active); in the experiment with MCF7 breast, -67.9% (active); in the experiment with HCT-116 colon, -96.6% (active). In addition, the results for the growth in the experiment on HCC-2998 colon and in the experiment on KM12 colon were -92.1% (active) and -90.3% (active), respectively.

With `CN1CCN(CCOc2ccc(-c3cnc4c(-c5ccc(C(F)(F)F)cc5)cnn4c3)cc2)CC1`, the growth in the experiment on T-47D breast is 27.1%; with BT-549 breast, 47.8%; with MDA-MB-435 melanoma it was 11.8%; in the experiment on SW-620 colon it was -63.1% (active); with MCF7 breast, 10.3%; in the experiment with HCT-116 colon, -55.3% (active). For the same compound, the growth in the experiment on HCC-2998 colon is 33.1%; in the experiment on KM12 colon, -28.1% (active).

For `COc1ccc(C2=C/C(=C\c3ccc(Cl)cc3)C(=O)N2/N=C/c2ccc(Cl)cc2)cc1`, the growth in the experiment on T-47D breast was 82.1%; in the experiment on BT-549 breast, 101%; in the experiment on MDA-MB-435 melanoma, 104%; with SW-620 colon it was 98.9%; in the experiment on MCF7 breast, 84.5%; with HCT-116 colon, 109%. In addition, the growth in the experiment with HCC-2998 colon was 108%; with KM12 colon, 90.2%.

In the case of `CC1CN=C(c2cccc(-c3ccc(-c4ccccc4)o3)c2)N1` (stereo not drawn), the growth in the experiment with T-47D breast is -31.8% (active); in the experiment with BT-549 breast, 50.8%; in the experiment on MDA-MB-435 melanoma it was -75.8% (active); with SW-620 colon it was -40.6% (active); in the experiment with MCF7 breast, -57.2% (active); in the experiment with HCT-116 colon, -67.9% (active). The growth was -65.4% (active) with HCC-2998 colon and -8.35% (active) in the experiment on KM12 colon.
